Assay outcomes: PubChem, several laboratories
PostGolgi ctrl: growth of the yeast control strain, post-Golgi counter-screen; efflux-deficient yeast background strain, growth absorbance A615, 16 h; inhibition, % at 10 µM; 5% of 98,000 active; AID 738
PostGolgi yeast: growth inhibition of a yeast mutant, post-Golgi transport screen; inhibition, % at 10 µM; post-Golgi transport phenotypic cell assay; 0.9% of 98,000 active;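 note: yeast cells grown in 1536-well plates; yeast grown about 18 h at 30C before absorbance read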
sEH activator: soluble epoxide hydrolase (human) activation; P34913; purified human sEH enzymatic activity, activator screen; activation, % at 2 µM; 0.04% of 91,000 active; AID 717; in the data active = activation above about 37%
sEH inh: soluble epoxide hydrolase (human) inhibition. P34913. recombinant human sEH enzymatic activity assay. inhibition, % at 2 µM. 0.34% of 91,000 active. AID 707; in the data active = inhibition above about 80%
Cav3 T inh: blocks human Cav3.2 T-type calcium channel; 4% of 100,000 active; B-score at 10 µM; Cav3.2-expressing cells, Fluo-4 calcium fluorescence FDSS; hits give low values;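 active = single-dose well whose peak fluorescence ratio is a statistical outlier from its plate by either plate-standardised score or position-corrected B-score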
Of the large screens only hits and unclear results are named; the others gave an inactive call. Sampled rows, rich in hits. Any-hit rate of the full collection: about 7.8%. Cut-off read from the data, not from the text of the source, unless noted: active = inhibition above about 30%; inactive = the rest.

CC(N=Cc1c(O)[nH]c(=O)[nH]c1=O)c1ccccc1 (configuration not stated)	none
O=C1C2CCN(CC2)C1Cc1ccccc1O (configuration not stated)	none
CCN1CC=C(c2c[nH]c3ccccc23)CC1	none
CCC(=NCc1ccco1)c1c(O)n(C2CCCCC2)c(=O)[nH]c1=O	PostGolgi ctrl 45, Cav3 T inh -6.8
CC(C)CC12CN3CCN(CC(C3)C1O)C2 (configuration not stated)	none
CCN(CC)c1ccc(CN2CC=C(c3ccc(F)cc3)CC2)cc1	PostGolgi yeast 60
Cc1ccc2c(c1)CC1(CN2C)C(=O)NC(=O)N(CCC2=CCCCC2)C1=O (configuration not stated)	PostGolgi ctrl 40
C=CCn1c(O)c(C(CC)=NCc2cc(OC)cc(OC)c2)c(=O)[nH]c1=O	PostGolgi ctrl 34
CCOc1ccc(-n2c(CC)nc3ccccc3c2=O)cc1	PostGolgi ctrl 31 (no result: sEH activator, sEH inh)
CC(=NCCCO)c1c(O)n(Cc2ccccc2)c(=O)[nH]c1=O	none (no result: PostGolgi ctrl, PostGolgi yeast)
O=C(c1ccco1)c1cn(Cc2ccc(Cl)cc2)c2ccccc12	none
ClCCNc1nc2ccc(Cl)cc2[nH]1	none
CN1C(=O)C(Cc2ccc3c(c2)OCO3)C(=O)N(C)C1=O	none
O=C(c1cc(-c2ccc(Cl)cc2)n(-c2ccc(Cl)cc2Cl)n1)N1CCOCC1	PostGolgi ctrl 33
O=C1C2CCN(CC2)C1Cc1ccc(OCCOc2ccccc2)cc1 (configuration not stated)	PostGolgi ctrl 43
CN1CSC(=S)N(C)C1	none
O=c1[nH]c(=O)n(Cc2ccccc2)c(O)c1C=NCCN1CCOCC1	none (no result: PostGolgi ctrl, PostGolgi yeast, sEH activator, sEH inh)
CCCCCCn1c(O)c(C(C)=NC)c(=O)[nH]c1=O	none
O=C(c1cccs1)c1cn(Cc2ccccc2Cl)c2ccccc12	Cav3 T inh -6.2
Cc1ccc2c(c1)CC1(CN2C)C(=O)NC(=O)N(C(C)C)C1=O (configuration not stated)	none
c1ccc(CCn2nnnc2CN2CCC(n3nnc4ccccc43)CC2)cc1	none (no result: sEH activator, sEH inh)
O=C(Cn1ncc2c3ccccc3n(Cc3ccc(F)cc3)c2c1=O)N1CCC2(CC1)OCCO2	Cav3 T inh -8
CCCCn1c(O)c(C(C)=Nc2cccc(C(=O)O)c2)c(=O)[nH]c1=O	none
Cc1nn(-c2ccccc2)c(Cl)c1C1C(C#N)=C(N)Oc2c1c(=O)oc1ccccc21 (configuration not stated)	PostGolgi ctrl 31 (no result: Cav3 T inh)
COc1ccc(C(=O)N2CCOCC2)cc1S(=O)(=O)N1CCC(C)CC1	none
CN(C)C1=NP(N(C)C)(N(C)C)=NC(c2ccccc2)=N1	none
N#Cc1ccccc1Cn1cc(C(=O)c2cccs2)c2ccccc21	PostGolgi yeast 57
C=C1C[C@]2(O)[C@@]3(C)CCC(=O)C(C)(C)C3=C(O)C(=O)[C@@]2(C)[C@@H]2C(=O)O[C@@](C)(C(=O)OC)C(=O)[C@@]12C	none (no result: PostGolgi ctrl, PostGolgi yeast, sEH activator, sEH inh)
C[N+]12CCC(CC1)C(C(O)(c1ccccc1)c1cccs1)C2 (configuration not stated)	none
CC(=O)OC1C2CCCC1C(N1CCCC1)CC2 (configuration not stated)	none
CC1CCN(S(=O)(=O)c2ccc(NN=C(C#N)C#N)cc2)CC1	Cav3 T inh -8.4
CNc1ccc2oc(C[C@H]3O[C@@]4(CC[C@H]3C)O[C@H]([C@H](C)C(=O)c3ccc[nH]3)[C@H](C)C[C@H]4C)nc2c1C(=O)O	Cav3 T inh 4.4 (no result: PostGolgi ctrl, PostGolgi yeast, sEH activator, sEH inh)
CCN(CC)CCOC(=O)c1ccc(N=Cc2c(O)[nH]c(=O)[nH]c2=O)cc1	none
O=c1[nH]c2ccccc2n1C1CCN(CCCC(c2ccc(F)cc2)c2ccc(F)cc2)CC1	Cav3 T inh -4.8 (no result: PostGolgi ctrl, PostGolgi yeast, sEH activator, sEH inh)
CC1(C)COC(Nc2ccc(Cl)cc2)=N1	none
O=C(Nc1ccc(Cl)cc1C(=O)c1ccccc1)c1ccccc1	none (no result: Cav3 T inh)
O=c1[nH]c(=S)n(Cc2ccco2)c(O)c1C=NCc1cccs1	PostGolgi ctrl 36
Cc1c2cnn(CC(=O)N3CCC4(CC3)OCCO4)c(=O)c2c(C)n1Cc1ccccc1	none (no result: sEH activator, sEH inh)
CCCCn1c(O)c(C(C)=Nc2ccc(OCC)cc2)c(=O)[nH]c1=O	PostGolgi yeast 52
CN1/C(=C\C=C\C2=[N+](C)c3ccc4ccccc4c3C2(C)C)C(C)(C)c2ccccc21	PostGolgi ctrl 100, PostGolgi yeast 101, Cav3 T inh -5.9
CCCCCCCSc1cc(OC)c(CCN(C)C)cc1OC	PostGolgi ctrl 84 (no result: Cav3 T inh)
O=C(Oc1c(Cl)cc(Cl)c2ccccc12)N1CCCCC1	PostGolgi ctrl 37
C=CCn1c(O)c(C(CC)=NCCC2=CCCCC2)c(=O)[nH]c1=O	PostGolgi ctrl 38
CCCCCCN=C(C)c1c(O)n(Cc2ccccc2)c(=O)[nH]c1=O	PostGolgi ctrl 35
CCCCn1c(O)c(C(CC)=NCc2ccc3c(c2)OCO3)c(=O)[nH]c1=O	PostGolgi ctrl 55, Cav3 T inh -5.1
O=C(Nc1ccc(Cl)cc1)O/N=C(\c1ccccc1)c1ccccn1	none
CCC(=Nc1ccc(OC)cc1OC)c1c(O)n(C2CCCCC2)c(=O)[nH]c1=O	PostGolgi ctrl 48, PostGolgi yeast 71
N#CC1=C(N)Oc2c(c(=O)oc3ccccc23)C1c1cccnc1 (configuration not stated)	none (no result: sEH activator, sEH inh)
COc1ccccc1OCC(=O)Nc1ccc(Cl)cc1C(=O)c1ccccc1	PostGolgi ctrl 40
Cc1ccc(N2C(=O)NC(=O)/C(=C/c3ccc(OC(=O)c4cccs4)cc3)C2=O)cc1	PostGolgi ctrl 32
COC(=O)C(O)(c1ccc(NC(=S)NC(=O)c2ccccc2)cc1)C(F)(F)F (configuration not stated)	PostGolgi ctrl 33
CN(C)CC1CSCCC1(O)c1cccc(Cl)c1 (configuration not stated)	none (no result: PostGolgi ctrl, PostGolgi yeast)
CCN1CCN(C(=O)COc2ccc3c(c2)C(=O)CC2(CCN(C(C)=O)CC2)O3)CC1	none
O=c1[nH]c(=O)n(Cc2ccco2)c(O)c1C=NCc1cccs1	none
CCOC(=O)C1=C(C)OC(N)=C(C(=O)OCC)C12C(=O)Nc1ccc(Br)cc12 (configuration not stated)	Cav3 T inh -3.8
COc1ccccc1OCCCn1cc(C(=O)c2ccco2)c2ccccc21	PostGolgi ctrl 49
C=CCn1c(O)c(C(CC)=NCCCO)c(=O)[nH]c1=O	none (no result: sEH activator, sEH inh)
CCCCn1c(O)c(C(C)=NC(Cc2c[nH]c3ccccc23)C(=O)OC)c(=O)[nH]c1=O (configuration not stated)	Cav3 T inh -4.3
O=c1cccc2n1CC1CC2CN(S(=O)(=O)c2ccccc2)C1 (configuration not stated)	PostGolgi yeast 43
CCOC(=O)c1cncn1C(C)c1ccccc1 (configuration not stated)	none (no result: sEH activator, sEH inh, Cav3 T inh)
CCCCc1nc2ccccc2c(=O)n1-c1ccc(O)cc1	none
O=C1CC(N2CCC(n3c(=O)[nH]c4ccccc43)CC2)C(=O)N1c1ccc(F)cc1 (configuration not stated)	none (no result: Cav3 T inh)
CC(C)CNC(=O)c1c(N)n(Cc2ccco2)c2nc3ccccc3nc12	PostGolgi ctrl 55
Cc1nc2ccccc2n1C1CCN(Cc2nnnn2CCc2ccccc2)CC1	PostGolgi ctrl 39
